Results reported in PubChem BioAssay (NCATS).
Records with an inconclusive call do not appear. A call without a number means that no potency is given here. Activity calls are given as the source filed them. Calls follow the shape of the dose curve; as a rule, active = well fitted inhibition curve with a large enough effect; inconclusive = small, poorly fitted or top-dose-only effect; inactive = no such curve, though single readings can be large or run the other way.

target: N-terminal Xaa-Pro-Lys N-methyltransferase 1 (Homo sapiens) (UniProt Q9BV86); assay: qHTS Assay for Inhibitors of N-terminal methyltransferase 1 (NTMT1): LOPAC validation of the NTMT1 SAHH-coupled ThioGlo3 Assay (AID 1347143); conditions: recombinant NTMT1, SAHH-coupled ThioGlo3 fluorescence; series mostly up to 114 µM; also: nearly all actives have a fitted effect of over 70% in size
Sequence (Q9BV86 whole entry, looked up): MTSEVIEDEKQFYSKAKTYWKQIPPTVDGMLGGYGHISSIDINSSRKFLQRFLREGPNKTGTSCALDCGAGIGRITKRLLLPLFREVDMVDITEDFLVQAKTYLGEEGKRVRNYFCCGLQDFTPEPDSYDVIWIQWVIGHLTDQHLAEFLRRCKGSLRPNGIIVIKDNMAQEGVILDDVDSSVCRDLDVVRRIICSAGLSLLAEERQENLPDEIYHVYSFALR
Method in brief: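 Fluorescence read-out (excitation 340nm, emission 450nm) of SAH-derived thiol, measured via SAHH coupling and ThioGlo3, taken immediately and after a 30 min room-temperature reaction, then normalized to the background read. Enzyme: NTMT1 at 125nM; cofactor SAM 100uM in the added reagent.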
Potency is read from the fitted curve at half-maximal effect.

Row | Compound | Potency
1 | O=C(O)c1cccnc1Nc1cccc(C(F)(F)F)c1 | inactive
2 | O=c1c(O)c(-c2cc(O)c(O)c(O)c2)oc2cc(O)cc(O)c12 | 5.01 µM (active)
3 | O=c1ccc2ccc(O)c(O)c2o1 | 39.8 µM (active)
4 | NCCCCNCCCN | inactive
5 | NC(=NCc1ccccc1)NC(=O)c1nc(Cl)c(N)nc1N | 56.2 µM (active)
6 | Cc1cccc(-c2[nH]ncc2-c2ccc3ncccc3n2)n1 | inactive
7 | C[C@H](Cc1ccc(O)c(O)c1)[C@@H](C)Cc1ccc(O)c(O)c1 | 10 µM (active)
8 | Cc1c(OCC(F)(F)F)ccnc1CS(=O)c1nc2ccccc2[nH]1 (stereo not given) | 50.1 µM (active)
9 | CCOC(=O)C1=C(O)C(=O)N(Cc2ccccc2)C1 | inactive
10 | Clc1ccc2c(N3CCN(CCCN4CCN(c5ccnc6cc(Cl)ccc56)CC4)CC3)ccnc2c1 | 50.1 µM (active)
11 | CN(C)C(=O)[C@H](O)[C@H](Cc1ccccc1)NC(=O)c1cc2cc(Cl)ccc2[nH]1 | inactive
12 | COc1ccccc1N1CCN(CCN(C(=O)C2CCCCC2)c2ccccn2)CC1 | inactive
13 | Oc1ccc2ccccc2c1SSc1c(O)ccc2ccccc12 | 35.5 µM (active)
14 | CC(=O)N1CCN(c2ccc(OC[C@H]3CO[C@](Cn4ccnc4)(c4ccc(Cl)cc4Cl)O3)cc2)CC1 | 50.1 µM (active)

target: Furin (Homo sapiens) (UniProt P09958); assay: Furin counterscreen qHTS for Zika virus inhibitors (AID 1347149); conditions: furin enzymatic counterscreen, fluorogenic substrate; series mostly up to 57.5 µM; also: nearly all actives have a fitted effect of over 70% in size
Sequence (P09958 whole entry, looked up): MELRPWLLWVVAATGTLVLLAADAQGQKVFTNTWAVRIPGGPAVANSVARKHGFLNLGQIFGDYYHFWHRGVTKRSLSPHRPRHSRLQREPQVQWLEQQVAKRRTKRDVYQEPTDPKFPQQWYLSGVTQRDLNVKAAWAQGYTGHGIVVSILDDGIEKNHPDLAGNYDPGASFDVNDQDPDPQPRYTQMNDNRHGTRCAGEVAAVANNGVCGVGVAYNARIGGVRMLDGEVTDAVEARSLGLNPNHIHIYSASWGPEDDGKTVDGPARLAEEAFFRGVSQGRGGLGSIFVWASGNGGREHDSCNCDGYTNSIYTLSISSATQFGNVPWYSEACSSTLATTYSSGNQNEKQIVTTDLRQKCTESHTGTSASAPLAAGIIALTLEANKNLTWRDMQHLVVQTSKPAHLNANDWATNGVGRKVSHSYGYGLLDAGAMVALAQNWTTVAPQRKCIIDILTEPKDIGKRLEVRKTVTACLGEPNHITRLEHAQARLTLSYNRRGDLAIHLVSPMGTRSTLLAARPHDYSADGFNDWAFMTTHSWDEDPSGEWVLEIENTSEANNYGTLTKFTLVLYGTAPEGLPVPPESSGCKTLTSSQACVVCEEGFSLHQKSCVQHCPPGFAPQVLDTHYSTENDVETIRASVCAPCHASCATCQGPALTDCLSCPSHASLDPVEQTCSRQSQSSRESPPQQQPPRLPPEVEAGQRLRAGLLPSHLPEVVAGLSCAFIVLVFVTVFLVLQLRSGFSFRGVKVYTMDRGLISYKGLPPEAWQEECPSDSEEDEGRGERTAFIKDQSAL
Method in brief: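 Fluorogenic cleavage of BOC-RVRR-AMC (2 microM final, Km ~15 µM) was monitored (ex 340, em 450 nm) at 37C after 15 min RT preincubation of 5 nM furin with compounds in HEPES pH 7.0 buffer with CaCl2 and Triton X-100. Percent inhibition was fitted to a 4-parameter Hill curve.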

Row | Compound | Potency
15 | CCc1nc(N)nc(N)c1-c1ccc(Cl)cc1 | inactive
16 | COc1cc2c(cc1OC)C1CC(=O)C(CC(C)C)CN1CC2 (stereo not given) | 27.1 µM (active)
17 | O=c1c(O)c(-c2cc(O)c(O)c(O)c2)oc2cc(O)cc(O)c12 | inactive
18 | CN(C)C(=O)[C@H](O)[C@H](Cc1ccccc1)NC(=O)c1cc2cc(Cl)ccc2[nH]1 | inactive
19 | O=c1c(O)c(-c2ccc(O)cc2O)oc2cc(O)cc(O)c12 | inactive

tested on: Zika virus NS2B-NS3 protease (unlinked); assay: Optimization of GU AMC qHTS for Zika virus inhibitors: Unlinked NS2B-NS3 protease assay (AID 1347151); conditions: recombinant ZIKV NS2B-NS3 protease, fluorogenic AMC substrate; series mostly up to 52.5 µM; also: nearly all actives have a fitted effect of over 80% in size
Method in brief: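 Noncovalent complex of NS2B hydrophilic domain and NS3 protease domain, 25 nM final, in 10 mM Tris-HCl pH 8.0, 0.01% Tween 20. AMC fluorescence change over 15 min at room temperature was fitted to a 4-parameter Hill equation.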

Row | Compound | Potency
20 | O=C1NC(=O)C(c2ccccc2[N+](=O)[O-])=C1Nc1ccc(O)c(Cl)c1 | inactive
21 | Nc1nc(N)c(N=O)c(OCC2CCCCC2)n1 | inactive
22 | C[C@@H](N)C1CCC(C(=O)Nc2ccncc2)CC1 (stereo not given in full) | inactive
23 | Cc1cc(O)c2c(c1)C(=O)c1cc(O)cc(O)c1C2=O | 15 µM (active)
24 | CC(=O)NC[C@H]1CN(c2ccc(N3CCOCC3)c(F)c2)C(=O)O1 | inactive
25 | CCc1nc(N)nc(N)c1-c1ccc(Cl)cc1 | inactive
26 | CNC[C@H](O)c1ccc(O)c(O)c1 | inactive
27 | CC(C)c1ccc2c(c1)c(SC(C)(C)C)c(CC(C)(C)C(=O)O)n2Cc1ccc(Cl)cc1 | 1.34 µM (active)
28 | O=C(c1ccccc1)c1ccc2n1CCC2C(=O)O (stereo not given) | inactive
29 | CC1(C)NC(=O)N(c2ccc([N+](=O)[O-])c(C(F)(F)F)c2)C1=O | inactive
30 | C[C@@H](c1ncncc1F)[C@](O)(Cn1cncn1)c1ccc(F)cc1F | inactive
31 | NNc1nncc2ccccc12 | inactive
32 | O=C(O)c1cccnc1Nc1cccc(C(F)(F)F)c1 | inactive
33 | O=c1c(O)c(-c2cc(O)c(O)c(O)c2)oc2cc(O)cc(O)c12 | 21.2 µM (active)
34 | O=c1ccc2ccc(O)c(O)c2o1 | inactive
35 | NCCCCNCCCN | inactive
36 | NC(=NCc1ccccc1)NC(=O)c1nc(Cl)c(N)nc1N | 26.7 µM (active)
37 | Cc1cccc(-c2[nH]ncc2-c2ccc3ncccc3n2)n1 | inactive
38 | C[C@H](Cc1ccc(O)c(O)c1)[C@@H](C)Cc1ccc(O)c(O)c1 | 9.47 µM (active)
39 | CCOC(=O)C1=C(O)C(=O)N(Cc2ccccc2)C1 | inactive
40 | Clc1ccc2c(N3CCN(CCCN4CCN(c5ccnc6cc(Cl)ccc56)CC4)CC3)ccnc2c1 | inactive
41 | CN(C)C(=O)[C@H](O)[C@H](Cc1ccccc1)NC(=O)c1cc2cc(Cl)ccc2[nH]1 | 26.7 µM (active)
42 | COc1ccccc1N1CCN(CCN(C(=O)C2CCCCC2)c2ccccn2)CC1 | inactive
43 | Oc1ccc2ccccc2c1SSc1c(O)ccc2ccccc12 | 10.6 µM (active)
44 | O=c1c(O)c(-c2ccc(O)cc2O)oc2cc(O)cc(O)c12 | 11.9 µM (active)
45 | CC(=O)N1CCN(c2ccc(OC[C@H]3CO[C@](Cn4ccnc4)(c4ccc(Cl)cc4Cl)O3)cc2)CC1 | inactive
